The supplement of paper PMC11732987, “Enantioselective OTUD7B fragment discovery through chemoproteomics screening and high-throughput optimisation” (Communications Chemistry, 2025)

Columns and labels:
Assay in all cases: log2 ratio of Biotin-Ahx-Ub-VS probe labelling (fragment/DMSO); higher = less target engagement (more negative = stronger competition), active = hit call of the paper (q ≤ 0.05, log2 ratio ≤ -1)
Details in all cases: compound concentration: 200 uM; treatment time: 3 h
USP19 = molecular target: T1, USP19 (UniProt O94966)
T1 sequence (whole entry): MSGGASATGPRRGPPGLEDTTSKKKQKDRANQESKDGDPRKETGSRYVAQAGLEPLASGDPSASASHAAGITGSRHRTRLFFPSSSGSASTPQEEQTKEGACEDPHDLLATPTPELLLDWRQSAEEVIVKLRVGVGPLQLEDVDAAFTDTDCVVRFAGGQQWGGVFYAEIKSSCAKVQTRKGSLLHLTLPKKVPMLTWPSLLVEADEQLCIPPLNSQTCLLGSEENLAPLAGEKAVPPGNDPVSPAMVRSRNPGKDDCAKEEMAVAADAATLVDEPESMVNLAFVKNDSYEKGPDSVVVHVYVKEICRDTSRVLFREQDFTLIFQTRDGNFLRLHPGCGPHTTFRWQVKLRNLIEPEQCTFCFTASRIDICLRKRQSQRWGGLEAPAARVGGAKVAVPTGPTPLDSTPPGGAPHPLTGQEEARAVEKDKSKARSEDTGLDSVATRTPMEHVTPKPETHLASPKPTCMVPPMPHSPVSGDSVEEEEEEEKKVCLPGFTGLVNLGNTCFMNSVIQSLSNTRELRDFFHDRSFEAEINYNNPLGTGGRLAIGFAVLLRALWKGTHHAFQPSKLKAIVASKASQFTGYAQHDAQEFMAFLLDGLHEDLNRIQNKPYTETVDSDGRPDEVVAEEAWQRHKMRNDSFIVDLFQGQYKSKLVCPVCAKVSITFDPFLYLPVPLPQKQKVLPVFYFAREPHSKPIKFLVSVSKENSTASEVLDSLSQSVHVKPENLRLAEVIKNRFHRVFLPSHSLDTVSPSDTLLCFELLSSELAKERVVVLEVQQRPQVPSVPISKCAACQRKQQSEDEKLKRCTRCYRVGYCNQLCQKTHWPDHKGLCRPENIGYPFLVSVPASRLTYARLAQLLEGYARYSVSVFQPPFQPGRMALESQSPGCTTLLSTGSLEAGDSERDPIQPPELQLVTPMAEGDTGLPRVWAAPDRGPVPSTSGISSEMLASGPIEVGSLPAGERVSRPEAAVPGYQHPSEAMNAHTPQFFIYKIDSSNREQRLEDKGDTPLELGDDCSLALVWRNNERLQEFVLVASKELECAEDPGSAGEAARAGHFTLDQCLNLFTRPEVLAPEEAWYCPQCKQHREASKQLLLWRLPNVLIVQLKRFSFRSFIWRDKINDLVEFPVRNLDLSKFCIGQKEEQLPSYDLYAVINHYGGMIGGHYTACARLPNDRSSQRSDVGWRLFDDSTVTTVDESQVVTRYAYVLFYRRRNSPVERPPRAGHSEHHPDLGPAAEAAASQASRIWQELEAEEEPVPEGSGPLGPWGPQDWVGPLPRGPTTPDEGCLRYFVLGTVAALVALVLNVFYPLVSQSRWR
Summary of the method: (§1)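 Average log2 ratios of fragment over vehicle were obtained by unpaired t-test from global-median-normalised Spectronaut label-free quantities. Proteins with ≥2 unique peptides were included. HEK293T lysate (495 µg per sample) was treated in triplicate with fragment at 200 µM or vehicle for 3 h, then with Biotin-Ahx-Ub-VS at 0.5 µM final for 1 h, and labelled DUBs were NeutrAvidin-enriched and run by diaPASEF LC-MS/MS.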

USP22 = molecular target: T2, USP22 (UniProt Q9UPT9)
T2 sequence (whole entry): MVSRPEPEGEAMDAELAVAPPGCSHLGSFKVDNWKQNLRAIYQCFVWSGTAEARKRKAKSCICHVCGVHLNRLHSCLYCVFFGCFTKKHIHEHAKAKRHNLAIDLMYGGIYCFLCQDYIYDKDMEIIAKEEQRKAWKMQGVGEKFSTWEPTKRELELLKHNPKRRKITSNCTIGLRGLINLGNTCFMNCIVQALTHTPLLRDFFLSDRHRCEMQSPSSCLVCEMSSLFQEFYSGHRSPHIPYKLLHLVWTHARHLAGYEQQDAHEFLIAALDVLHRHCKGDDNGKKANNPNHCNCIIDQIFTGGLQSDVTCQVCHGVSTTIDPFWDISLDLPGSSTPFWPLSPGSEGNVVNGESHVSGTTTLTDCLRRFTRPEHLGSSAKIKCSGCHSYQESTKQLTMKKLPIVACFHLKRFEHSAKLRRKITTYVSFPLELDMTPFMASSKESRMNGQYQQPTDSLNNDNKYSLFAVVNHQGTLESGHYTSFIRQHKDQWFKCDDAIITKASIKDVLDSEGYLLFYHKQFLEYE
Summary of the method: as §1

USP24 = USP24 (UniProt Q9UPU5)
USP24, sequence (Q9UPU5 whole entry): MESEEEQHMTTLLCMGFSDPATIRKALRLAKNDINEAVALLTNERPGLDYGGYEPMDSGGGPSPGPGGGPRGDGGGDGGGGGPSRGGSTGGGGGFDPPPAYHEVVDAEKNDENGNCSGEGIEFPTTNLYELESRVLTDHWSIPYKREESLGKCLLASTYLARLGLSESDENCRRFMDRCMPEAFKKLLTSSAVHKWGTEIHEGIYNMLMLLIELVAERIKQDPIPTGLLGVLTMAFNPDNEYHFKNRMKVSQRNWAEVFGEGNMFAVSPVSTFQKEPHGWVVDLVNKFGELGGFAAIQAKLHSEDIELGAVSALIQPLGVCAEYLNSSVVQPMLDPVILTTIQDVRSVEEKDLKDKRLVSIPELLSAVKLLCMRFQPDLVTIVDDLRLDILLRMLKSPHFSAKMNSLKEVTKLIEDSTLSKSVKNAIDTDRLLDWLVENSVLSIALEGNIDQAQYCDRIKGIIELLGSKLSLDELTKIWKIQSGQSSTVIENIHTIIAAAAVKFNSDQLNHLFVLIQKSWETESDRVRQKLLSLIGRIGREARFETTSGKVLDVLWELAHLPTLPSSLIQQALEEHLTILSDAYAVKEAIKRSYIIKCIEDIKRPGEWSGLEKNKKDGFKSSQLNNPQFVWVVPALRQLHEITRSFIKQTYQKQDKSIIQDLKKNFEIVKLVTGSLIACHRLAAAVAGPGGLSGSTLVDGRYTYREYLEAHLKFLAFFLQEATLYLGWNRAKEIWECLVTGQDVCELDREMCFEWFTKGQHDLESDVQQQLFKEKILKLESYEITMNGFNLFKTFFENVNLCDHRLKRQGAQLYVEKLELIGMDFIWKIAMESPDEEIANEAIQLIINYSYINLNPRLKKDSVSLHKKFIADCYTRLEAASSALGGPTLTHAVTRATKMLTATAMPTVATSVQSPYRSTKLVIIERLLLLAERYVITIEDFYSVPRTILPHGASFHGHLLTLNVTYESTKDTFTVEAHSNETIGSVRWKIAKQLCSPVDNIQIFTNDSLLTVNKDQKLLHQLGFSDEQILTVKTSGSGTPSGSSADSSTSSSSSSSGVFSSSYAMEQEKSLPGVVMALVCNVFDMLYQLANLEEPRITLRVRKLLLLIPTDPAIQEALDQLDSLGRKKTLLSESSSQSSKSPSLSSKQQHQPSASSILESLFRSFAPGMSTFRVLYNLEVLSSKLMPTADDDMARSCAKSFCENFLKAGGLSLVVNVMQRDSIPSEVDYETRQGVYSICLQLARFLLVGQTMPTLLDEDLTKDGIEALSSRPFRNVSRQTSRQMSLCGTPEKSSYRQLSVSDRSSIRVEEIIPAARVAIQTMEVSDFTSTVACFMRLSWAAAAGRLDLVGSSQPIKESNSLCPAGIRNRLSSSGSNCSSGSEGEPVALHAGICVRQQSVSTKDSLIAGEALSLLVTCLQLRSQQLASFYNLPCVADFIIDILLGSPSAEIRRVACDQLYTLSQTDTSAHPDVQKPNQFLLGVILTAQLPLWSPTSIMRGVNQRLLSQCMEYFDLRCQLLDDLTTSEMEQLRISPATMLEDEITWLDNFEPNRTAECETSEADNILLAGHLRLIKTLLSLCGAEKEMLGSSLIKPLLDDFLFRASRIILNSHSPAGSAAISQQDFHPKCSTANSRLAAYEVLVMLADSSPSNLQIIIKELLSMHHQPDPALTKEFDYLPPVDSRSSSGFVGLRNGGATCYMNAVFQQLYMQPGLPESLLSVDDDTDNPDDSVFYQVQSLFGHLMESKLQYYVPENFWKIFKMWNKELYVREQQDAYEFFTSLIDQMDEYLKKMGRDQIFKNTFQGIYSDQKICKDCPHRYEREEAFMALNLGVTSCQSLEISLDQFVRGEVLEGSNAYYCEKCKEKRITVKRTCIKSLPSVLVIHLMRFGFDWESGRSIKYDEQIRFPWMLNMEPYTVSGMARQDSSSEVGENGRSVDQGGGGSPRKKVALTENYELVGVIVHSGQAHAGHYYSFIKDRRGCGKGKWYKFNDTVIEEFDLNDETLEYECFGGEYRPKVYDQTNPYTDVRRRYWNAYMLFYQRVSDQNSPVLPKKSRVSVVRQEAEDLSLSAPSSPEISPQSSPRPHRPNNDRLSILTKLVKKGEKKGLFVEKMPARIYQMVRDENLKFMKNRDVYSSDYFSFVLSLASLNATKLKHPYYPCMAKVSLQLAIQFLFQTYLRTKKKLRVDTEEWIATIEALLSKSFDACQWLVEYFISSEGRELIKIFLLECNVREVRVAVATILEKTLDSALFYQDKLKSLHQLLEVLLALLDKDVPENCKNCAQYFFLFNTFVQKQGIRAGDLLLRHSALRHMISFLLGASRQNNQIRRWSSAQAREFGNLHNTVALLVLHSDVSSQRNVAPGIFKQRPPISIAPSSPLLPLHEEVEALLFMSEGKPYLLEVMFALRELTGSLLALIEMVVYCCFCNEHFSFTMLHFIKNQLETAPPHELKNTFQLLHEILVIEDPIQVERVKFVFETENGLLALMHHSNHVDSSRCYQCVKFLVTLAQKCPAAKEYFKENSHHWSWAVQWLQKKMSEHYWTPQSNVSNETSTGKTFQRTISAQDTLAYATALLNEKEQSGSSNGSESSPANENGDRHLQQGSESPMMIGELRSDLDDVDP
Summary of the method: as §1

USP25 = molecular target: T3, USP25 (UniProt Q9UHP3)
T3 sequence (whole entry): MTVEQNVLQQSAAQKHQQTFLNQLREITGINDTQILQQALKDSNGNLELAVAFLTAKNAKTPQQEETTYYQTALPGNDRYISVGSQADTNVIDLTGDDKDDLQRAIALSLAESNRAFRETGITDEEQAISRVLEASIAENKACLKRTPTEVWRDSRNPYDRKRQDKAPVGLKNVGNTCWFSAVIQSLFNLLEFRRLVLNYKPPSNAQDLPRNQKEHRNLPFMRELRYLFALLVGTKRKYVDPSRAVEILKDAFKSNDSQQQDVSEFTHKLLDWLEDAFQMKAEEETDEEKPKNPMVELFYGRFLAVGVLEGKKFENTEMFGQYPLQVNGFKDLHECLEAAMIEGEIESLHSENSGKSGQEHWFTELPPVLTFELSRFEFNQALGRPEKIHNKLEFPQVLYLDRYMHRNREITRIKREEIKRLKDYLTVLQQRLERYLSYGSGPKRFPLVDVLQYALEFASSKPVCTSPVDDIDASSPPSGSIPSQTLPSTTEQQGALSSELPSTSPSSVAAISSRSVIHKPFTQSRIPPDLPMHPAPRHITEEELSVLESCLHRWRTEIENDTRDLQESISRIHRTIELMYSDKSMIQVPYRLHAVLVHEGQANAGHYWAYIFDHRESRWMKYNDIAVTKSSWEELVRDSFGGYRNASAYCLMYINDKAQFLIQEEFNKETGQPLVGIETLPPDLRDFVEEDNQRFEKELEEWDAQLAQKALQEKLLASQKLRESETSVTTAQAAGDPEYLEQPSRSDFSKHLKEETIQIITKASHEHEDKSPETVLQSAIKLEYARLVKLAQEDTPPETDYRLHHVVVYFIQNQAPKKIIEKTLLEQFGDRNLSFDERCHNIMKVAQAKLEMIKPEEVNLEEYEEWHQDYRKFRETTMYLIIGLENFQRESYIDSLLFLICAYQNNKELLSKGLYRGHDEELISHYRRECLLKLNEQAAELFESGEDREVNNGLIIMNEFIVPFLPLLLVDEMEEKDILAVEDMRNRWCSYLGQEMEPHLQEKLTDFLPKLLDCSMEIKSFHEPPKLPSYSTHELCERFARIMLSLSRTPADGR
Summary of the method: as §1

USP28 = molecular target: T4, USP28 (UniProt Q96RU2)
T4 sequence (whole entry): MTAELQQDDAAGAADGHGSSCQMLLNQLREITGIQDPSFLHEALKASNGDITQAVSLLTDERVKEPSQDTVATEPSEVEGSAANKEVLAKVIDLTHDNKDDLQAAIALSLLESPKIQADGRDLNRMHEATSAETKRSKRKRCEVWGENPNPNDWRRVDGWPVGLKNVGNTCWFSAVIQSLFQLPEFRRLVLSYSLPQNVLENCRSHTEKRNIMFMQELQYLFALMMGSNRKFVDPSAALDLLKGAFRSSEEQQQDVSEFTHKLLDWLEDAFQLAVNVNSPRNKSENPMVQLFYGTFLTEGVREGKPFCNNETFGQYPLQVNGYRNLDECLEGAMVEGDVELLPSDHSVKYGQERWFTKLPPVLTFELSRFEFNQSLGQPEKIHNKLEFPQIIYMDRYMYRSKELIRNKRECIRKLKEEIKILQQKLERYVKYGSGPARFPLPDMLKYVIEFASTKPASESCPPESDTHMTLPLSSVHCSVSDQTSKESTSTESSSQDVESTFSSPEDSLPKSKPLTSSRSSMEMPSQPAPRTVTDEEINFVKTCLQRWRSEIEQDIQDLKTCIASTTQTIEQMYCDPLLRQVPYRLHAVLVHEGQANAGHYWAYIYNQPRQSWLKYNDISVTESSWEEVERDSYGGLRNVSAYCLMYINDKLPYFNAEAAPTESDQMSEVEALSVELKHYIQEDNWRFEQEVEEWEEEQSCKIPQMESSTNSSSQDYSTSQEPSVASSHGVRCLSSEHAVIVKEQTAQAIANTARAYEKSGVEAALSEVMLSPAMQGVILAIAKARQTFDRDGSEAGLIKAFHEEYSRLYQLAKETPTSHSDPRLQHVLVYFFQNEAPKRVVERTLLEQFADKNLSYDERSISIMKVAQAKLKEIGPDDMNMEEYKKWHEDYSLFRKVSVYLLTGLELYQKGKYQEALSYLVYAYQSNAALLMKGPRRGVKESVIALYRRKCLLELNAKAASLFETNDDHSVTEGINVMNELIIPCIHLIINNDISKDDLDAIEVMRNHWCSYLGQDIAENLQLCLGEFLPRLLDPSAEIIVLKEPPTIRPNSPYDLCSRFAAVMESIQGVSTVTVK
Summary of the method: as §1

Measured: log2 ratio of Biotin-Ahx-Ub-VS probe labelling

O=C(CCl)N1CCC(C(O)c2ccc(F)cc2)CC1 (stereo not given)
inactive: USP19 0.0656 | USP22 0.13 | USP24 -0.164 | USP25 0.058 | USP28 -0.0428
